Measurements published in PubChem BioAssay (NCI).
Compounds without any hit were thinned out: in the full panel of roughly 79,000, 15% have a hit. The source made the active and inactive calls. Cut-off read from the data, not from the text of the source: active = growth inhibition above about 70%; inactive = the rest.

What was measured:
[1] = NCI Yeast Anticancer Drug Screen. Data for the rad52 strain (AID 147);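 note: 0% = growth of vehicle-treated control cultures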; details: S. cerevisiae rad52 mutant growth inhibition, hits give high values
Outline: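 The repair-mutant yeast strain was incubated with compounds, then growth was read and inhibition derived relative to vehicle.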

[2] = NCI Yeast Anticancer Drug Screen. Data for the wt1 strain (AID 149);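 note: 0% = growth of vehicle-treated wt1 cultures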; details: S. cerevisiae wt1 strain (SPY 50644) growth inhibition, hits give high values
Outline: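 The wt1 strain was treated with compounds, and growth was compared with vehicle-treated cultures to give inhibition.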

[3] = NCI Yeast Anticancer Drug Screen. Data for the rad50EPP+ strain (AID 151);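 note: 0% = growth of vehicle-treated control cultures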; details: S. cerevisiae rad50 mutant strain, hits give high values
Outline: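 Vehicle-normalised growth inhibition; rad50EPP+ yeast strain, altered in DNA damage repair, compound-treated.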

[4] = NCI Yeast Anticancer Drug Screen. Data for the mgt1 strain (AID 153); details: S. cerevisiae mgt1 mutant growth inhibition, hits give high values
Outline: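 Vehicle-normalized growth inhibition is determined in mgt1 yeast, a strain selected for a defined alteration in DNA repair or cell cycle control.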

[5] = NCI Yeast Anticancer Drug Screen. Data for the rad50 strain (AID 155);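 note: 0% = growth of vehicle-only cultures of the same strain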; details: S. cerevisiae rad50 strain growth inhibition, hits give high values
Outline: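 Cells are treated with compound, grown, and their growth is then scored against vehicle-only cultures of the same repair-deficient yeast strain.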

[6] = NCI Yeast Anticancer Drug Screen. Data for the mec2-1 strain (AID 157); details: S. cerevisiae mec2-1 strain, hits give high values
Outline: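 Mutant yeast (mec2-1) grown with compound; growth inhibition relative to vehicle control reported.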

[7] = NCI Yeast Anticancer Drug Screen. Data for the rad14 strain (AID 159);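 note: 0% = growth of vehicle-treated control cultures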; details: S. cerevisiae rad14 strain growth inhibition, hits give high values
Outline: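 Readout: yeast growth inhibition, referenced to vehicle-only cultures. Strain bears a defined alteration in DNA damage repair.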

[8] = at 5.0 µM (retest, dose inferred, filed as 0.5)
[9] = at 50.0 µM (retest, dose inferred, filed as 5.0)

Measured: growth inhibition

CN(C)c1nc(=Nc2cccc(Cl)c2)ss1
inactive: [1]; at 1.2 µM 7% | [1]; at 3.7 µM 34% | [2]; at 1.2 µM 7% | [2]; at 3.7 µM 20% | [2]; at 11.0 µM 63% | [3]; at 1.2 µM 9% | [3]; at 3.7 µM 42% | [4]; at 1.2 µM 9% | [4]; at 3.7 µM 47% | [5]; at 1.2 µM 5% | [5]; at 3.7 µM 32% | [6]; at 1.2 µM 11% | [6]; at 3.7 µM 28% | [6]; [8] 56% | [7]; at 1.2 µM 6% | [7]; at 3.7 µM 30%
active: [1]; at 11.0 µM 89% | [1]; at 33.0 µM 99% | [1]; at 100.0 µM 99% | [2]; at 33.0 µM 99% | [2]; at 100.0 µM 99% | [3]; at 11.0 µM 92% | [3]; at 33.0 µM 99% | [3]; at 100.0 µM 99% | [4]; at 11.0 µM 98% | [4]; at 33.0 µM 99% | [4]; at 100.0 µM 99% | [5]; [8] 75% | [5]; at 11.0 µM 89% | [5]; at 33.0 µM 99% | [5]; [9] 99% | [5]; at 50.0 µM 99.5% | [5]; at 100.0 µM 99% | [6]; at 11.0 µM 96% | [6]; at 33.0 µM 100% | [6]; [9] 99% | [6]; at 50.0 µM 99.7% | [6]; at 100.0 µM 100% | [7]; at 11.0 µM 97% | [7]; at 33.0 µM 99% | [7]; at 100.0 µM 99%
